Data on 12 sequences can be found in paper PMC5869772, “Quantitative profiling of BATF family proteins/JUNB/IRF hetero-trimers using Spec-seq”.

Common to all, as to test: Spec-seq (EMSA and sequencing of bound and unbound bands); 100 nM BATFx-JUNB, 1 uM dsDNA library, 50 mM K acetate, 20 mM Tris-acetate, 10 mM Mg acetate, 100 ug/ml BSA, pH 7.9, 10% glycerol, 30 min on ice; native 9% PAGE at 4 C; low values mean tight binding
Holding throughout (conditions): protein: recombinant;recombinant; tags: N-terminal mCherry-TEV, cleaved off;C-terminal 6His; copies: 1;1; dsDNA, one strand shown
In general terms: In EMSA bound probe runs differently from free probe, usually more slowly.

One test deals with T1, BATF;JUNB (human;human, UniProt Q16520;P17275 1-125;148-347, |).
T1 sequence 1: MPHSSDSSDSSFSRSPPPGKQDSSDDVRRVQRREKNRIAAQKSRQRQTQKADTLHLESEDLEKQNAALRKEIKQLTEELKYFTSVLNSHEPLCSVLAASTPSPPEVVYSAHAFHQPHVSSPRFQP
T1 sequence 2: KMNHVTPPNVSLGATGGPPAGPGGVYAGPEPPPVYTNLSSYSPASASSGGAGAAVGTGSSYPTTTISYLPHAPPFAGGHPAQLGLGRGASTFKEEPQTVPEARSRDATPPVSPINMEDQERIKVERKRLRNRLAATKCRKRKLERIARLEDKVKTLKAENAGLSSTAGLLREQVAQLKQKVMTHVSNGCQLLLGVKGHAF
In a few lines:
(§1)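 The protein, at 100 nM, was incubated with 1 μM double-stranded degenerate DNA library for 30 min on ice in NEB Cutsmart buffer with 10% glycerol, then resolved by native 9% PAGE at 4 °C. Excised bound and unbound bands were PCR-barcoded and Illumina-sequenced, and each sequence's relative binding energy in kT is −ln of its bound/unbound read-count ratio.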

The target of a further test is T2, BATF2 (bZIP);JUNB (human;human, UniProt Q8N1L9;P17275 1-142;148-347, |).
T2 sequence 1: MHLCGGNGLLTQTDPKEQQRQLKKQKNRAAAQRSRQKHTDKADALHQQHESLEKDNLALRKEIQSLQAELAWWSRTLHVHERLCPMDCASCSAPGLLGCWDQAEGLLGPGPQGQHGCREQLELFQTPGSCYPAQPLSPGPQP
T2 sequence 2: T1 sequence 2
In a few lines: as §1

For another test, the target named is T3, BATF3;JUNB (human;human, UniProt Q9NR55;P17275 1-127;148-347, |).
T3 sequence 1: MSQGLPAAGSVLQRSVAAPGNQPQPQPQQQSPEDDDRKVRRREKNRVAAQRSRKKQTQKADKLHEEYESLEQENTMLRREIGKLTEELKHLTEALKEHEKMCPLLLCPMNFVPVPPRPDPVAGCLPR
T3 sequence 2: T1 sequence 2
The essentials:
as §1

Take “GATAGTCTCATTTTCACCCCGTGAAATCAGTCATTTGTTCCATTACAGTATCTGT”: the binding signal with BATF;JUNB is -0.312 kT; with BATF2 (bZIP);JUNB, 0.249 kT; with BATF3;JUNB, -0.231 kT.

In the case of “GATAGTCTCATTTTCACCCCGTGAAATGCCTCATTTGTTCCATTACAGTATCTGT”, the figures for the binding signal with BATF;JUNB, with BATF2 (bZIP);JUNB and with BATF3;JUNB were 0.532 kT, 1.18 kT and 1.01 kT, respectively.

Regarding “GATAGTCTCATTTTCACCCCGTGAAATGACCCATTTGTTCCATTACAGTATCTGT”, the binding signal in the test with BATF;JUNB was 0.311 kT; with BATF2 (bZIP);JUNB it was 0.823 kT; in the test with BATF3;JUNB it was 0.67 kT.

Turning to “GATAGTCTCATTTTCACCCCGTGAAATTGCGTCATTGTTCCATTACAGTATCTGT”, the results for the binding signal with BATF;JUNB, with BATF2 (bZIP);JUNB and with BATF3;JUNB were -0.89 kT, -0.761 kT and -1.72 kT, respectively.

With “GATAGTCTCATTTTCACCCCGTGAAACCGAGTCATTGTTCCATTACAGTATCTGT”, the binding signal in the test with BATF;JUNB is -0.617 kT; with BATF2 (bZIP);JUNB, 0.173 kT; with BATF3;JUNB it was -0.192 kT.

For the sequence “GATAGTCTCATTTTCACCCCGTGAAATGACTAAGTTGTTCCATTACAGTATCTGT”, the values for the binding signal with BATF;JUNB, in the test with BATF2 (bZIP);JUNB and with BATF3;JUNB were -0.456 kT, 0.286 kT and -0.104 kT, respectively.

As for “GATAGTCTCATTTTCACCCCGTGAAATGTGTCATTTGTTCCATTACAGTATCTGT”, the binding signal with BATF;JUNB is -0.52 kT; with BATF2 (bZIP);JUNB it was -0.022 kT; in the test with BATF3;JUNB it was -0.44 kT.

On to “GATAGTCTCATTTTCACCCCGTGAAATAACGTCATTGTTCCATTACAGTATCTGT”, for which the binding signal with BATF;JUNB is -0.467 kT; with BATF2 (bZIP);JUNB it was -0.287 kT; with BATF3;JUNB it was -1.09 kT.

Consider “GATAGTCTCATTTTCACCCCGTGAAATGAGTCTATTGTTCCATTACAGTATCTGT”, for which the binding signal was -0.119 kT in the test with BATF;JUNB, 1.33 kT in the test with BATF2 (bZIP);JUNB and 0.647 kT in the test with BATF3;JUNB.

For the sequence “GATAGTCTCATTTTCACCCCGTGAAAAGACGTCATTGTTCCATTACAGTATCTGT”, the binding signal with BATF;JUNB was -0.231 kT; with BATF2 (bZIP);JUNB it was -0.0139 kT; with BATF3;JUNB, -0.682 kT.

With “GATAGTCTCATTTTCACCCCGTGAAAATTAGTCATTGTTCCATTACAGTATCTGT”, the binding signal in the test with BATF;JUNB was -1.07 kT; in the test with BATF2 (bZIP);JUNB, -0.658 kT; with BATF3;JUNB it was -1.24 kT.

In the case of “GATAGTCTCATTTTCACCCCGTGAAATGGGTCATTTGTTCCATTACAGTATCTGT”, the binding signal is 0.293 kT with BATF;JUNB, 0.704 kT with BATF2 (bZIP);JUNB and 0.458 kT with BATF3;JUNB.
